# Only some compounds are listed: those with a hit (about 2.6% of all), similar ones and a draw of the others.
# Cruzain inh Det: qHTS Assay for Promiscuous and Specific Inhibitors of Cruzain (with detergent); Cruzipain (Trypanosoma cruzi), P25779; purified cruzain, Z-FR-AMC fluorescence, 0.01% Triton; Potency, µM, without a hit: max response, negative = inhibition, most hits filed as inhibitors; 0.43% of 200,000 active; AID 1478, 2009;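 further: plate controls were neutral wells for no effect and buffer without enzyme for full effect; nearly all actives have a fitted effect of over 40% in size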
# Target sequence (P25779 123-467 limits assumed): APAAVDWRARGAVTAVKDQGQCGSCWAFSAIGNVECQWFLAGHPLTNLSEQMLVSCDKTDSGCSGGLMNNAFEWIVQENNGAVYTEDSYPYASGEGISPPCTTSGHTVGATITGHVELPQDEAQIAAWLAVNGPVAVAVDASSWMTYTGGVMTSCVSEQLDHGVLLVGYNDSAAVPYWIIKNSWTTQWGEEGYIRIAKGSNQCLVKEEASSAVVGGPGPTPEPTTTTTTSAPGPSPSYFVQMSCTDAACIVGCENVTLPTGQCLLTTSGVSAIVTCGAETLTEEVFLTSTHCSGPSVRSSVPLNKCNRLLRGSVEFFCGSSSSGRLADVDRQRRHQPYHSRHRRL
#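 Read-out: AMC fluorescence (360 nm excitation, 450 nm emission), four reads over 2 min, first-to-third difference used. Conditions: cruzain 1.5 nM, Z-FR-AMC 2 uM, pH 5.5 acetate, 5 mM DTT, 0.01% Triton X-100.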
# Cruzain inh noDet: qHTS Assay for Promiscuous and Specific Inhibitors of Cruzain (without detergent) | Cruzipain (Trypanosoma cruzi), P25779 | purified cruzain, Z-FR-AMC fluorescence, no detergent | Potency, µM, without a hit: max response, negative = inhibition, usual class: inhibitors | 2.3% of 200,000 active;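 further: plate controls were enzyme without inhibitor for no effect and buffer without enzyme for full effect; nearly all actives have a fitted effect of over 40% in size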
#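 Purified cruzain at 1.5 nM, pre-incubated 15 min with compound at room temperature in 100 mM sodium acetate pH 5.5, 5 mM DTT, 0.00005% Triton X-100. Reaction started with 2 uM Z-FR-AMC; AMC fluorescence increase over 60 s gives rate.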
# Active calls of the source: *; ? = inconclusive; ! = a repeat was not active. The call rests on the fitted dose curve; in most records, active means well fitted curve in the direction sought with a large enough effect; inconclusive means small, poorly fitted or top-dose-only effect, or another doubt; inactive means no such curve, though single readings can be large; an effect the other way counts as inactive or inconclusive. Potency means the concentration at half of the fitted maximal effect.
SMILES,Cruzain inh Det,Cruzain inh noDet
O=C(N/N=C/C=C/c1ccccc1)c1ccc(Br)cc1,3%,20µM*
CCCCOc1ccc(NC(=S)Nc2cc(C)nc(SCCCC)n2)cc1,0%,25µM*
COc1ccc(NC(=O)C(Cc2ccccc2)NS(=O)(=O)c2ccc(Br)s2)cc1OC (stereo not given),-5%,-3%
Cc1ccccc1-c1nc(-c2ccc(NC(=O)c3ccc4c(c3)OCO4)cc2)no1,-1%,7.9µM*
O=C(/C=C\NCC(=O)c1ccccc1)c1ccc(F)cc1,-15%,-23%
COc1cccc(CN2CCCN(CC(=O)Nc3ccc4c(c3)OCCO4)S2(=O)=O)c1,-3%,9%
Cc1cc(C=O)c(C)n1-c1ccc(Oc2ccc([N+](=O)[O-])cn2)cc1,-4%,-10%
COc1cccc(NC(=O)CSc2nc3c([nH]c4ccccc43)c(=O)n2-c2cccc(Cl)c2)c1,0%,-22%
CCOC(=O)c1c(-c2ccccc2)oc2cc(Br)c(OCc3ccccc3)cc12,0%,3%
CCCC(=O)Nc1sc(C)c(-c2ccc(OC)cc2)c1C#N,3%,6.3µM*
CCOc1ccc(NC(=O)CSc2nnc(NC(=O)Nc3ccccc3)s2)cc1,0%,14%
COc1cc(Nc2nc(SCc3ccccc3Cl)nc3ccccc23)cc(OC)c1,1%,16µM*
Oc1ccc(N=C/C=C/c2cccc(Br)c2)cc1-c1nc2ccccc2s1,-6%,20µM*
Cc1sc2nc(SCC(=O)NCc3ccco3)n(-c3ccccc3)c(=O)c2c1C,3%,-10%
N#Cc1c(NC(=O)CCC(=O)O)sc2c1CCCC2,-1%,4%
Cc1cc2oc(=O)cc(CN3CCOCC3)c2cc1C,0%,-9%
CN1/C(=C\C=N\NC(=O)c2ccc(O)cc2)C(C)(C)c2ccccc21,?,20µM*
COc1ccccc1-c1nnc(SCc2nc3ccccc3s2)n1C,1%,-13%
CCOC(=O)c1nn(-c2cccc(Cl)c2)c2nc(Nc3ccccc3)cc(=O)n12,-6%,?
O=C(NCc1ccco1)c1cccc(NC(=O)c2ccccc2)c1,2%,7%
N=C(N)C(N=Nc1ccccc1)C(=N)N (stereo not given),3%,-1%
C[C@H](C[C@H](N)C(=O)O)C(=O)O,-2%,7%
CCc1ccccc1NC(=O)Cn1nnc(C(=O)NCc2cccs2)c1N,-1%,20µM*
C[C@@H](C(=O)Nc1ccc2ccccc2c1)[C@@H]1C[C@@]1(C)[C@@H](NS(=O)(=O)c1ccccc1)c1ccccc1,-1%,?
CC(=O)Nc1ccc2c(c1)nc(CCNC(=O)c1ccccc1)n2C,-4%,-13%
SMILES,Cruzain inh Det,Cruzain inh noDet
COc1ccc(-c2cc(NCc3ccc(C)cc3)n3cnnc3n2)cc1,-3%,13%
COc1ccc(-c2cc3nnc(-c4ccccc4)nc3s2)cc1,-2%,3.2µM*
CCC(=O)Nc1ccc(NC(=S)NC(=O)c2cc3ccccc3o2)cc1,-3%,-27%
CC(=O)OC1=CC2=CC[C@H]3[C@H]4CCC(=O)[C@@]4(C)CC(=O)[C@]3(S)[C@]2(C)CC1,-4%,-2%
Cc1ccc(S(=O)(=O)c2nc(-c3ccc(F)cc3)oc2SCC(=O)c2ccccc2)cc1,-1%,?
Cn1cc(/C=C(\C#N)C(=O)Nc2ncc(Cc3cccc(Cl)c3)s2)c2ccccc21,-6%,7.9µM*
CCNc1ncc2nc(-c3cc(F)cc(F)c3)c(=O)n(C[C@H]3CCCO3)c2n1,9%,9%
CCc1nc2cccnc2n1-c1ccc(CC(=O)Nc2ccc(C)cc2)cc1,-10%,2%
O=C(N/N=C/c1cn(-c2ccccc2)nc1-c1ccc(F)cc1)c1ccc2c(c1)OCO2,3%,?
O=C1NC(=O)/C(=C\c2ccccc2Oc2ccc(F)c(F)c2)S1,-7%,25µM*
C[N+](C)(C)CCN(Cc1cccs1)c1ccccn1,5%,-3%
CN1/C(=C\C(=S)NC(=O)c2ccc([N+](=O)[O-])cc2)C(C)(C)c2ccccc21,-11%,?
Cc1nc(C)c(-c2nnc(-c3ccc(C(C)(C)C)cc3)o2)cc1C(=O)NN,-7%,?
COC(=O)CC[C@@H](C)[C@H]1CC[C@H]2[C@@H]3CC[C@@H]4C[C@H](O)CC[C@]4(C)[C@H]3C[C@H](O)[C@]12C,-6%,?
CCn1c2ccccc2c2cc(/C=N/NC(=O)c3ccccc3)ccc21,?,32µM*
O=C(NC(Cc1ccccc1)C(=O)Oc1ccc2c(C(F)(F)F)cc(=O)oc2c1)OCc1ccccc1 (stereo not given),11µM*,?
COc1ccc(-c2nnc(CSc3nc4ccccc4c(=O)n3C)o2)cc1OC,0%,?
COC(=O)c1ccc(C(=O)OC)c(NC(=O)c2cnn3c(C(F)F)cc(-c4ccc(C)cc4)nc23)c1,-2%,-4%
CNC(=O)c1c(N)sc2c1CCCCC2,-16%,-15%
Cc1ccc(N2CCN(C(=O)c3cc4cc5ccc(C)cc5nc4s3)CC2C)cc1 (stereo not given),2%,4%
COc1cccc(NS(=O)(=O)c2cc(-c3cnc(C4CC4)o3)ccc2C)c1,-7%,-9%
Cc1ccc(-n2c(C)cc(/C=N/NC(=O)c3ccncc3)c2C)cc1,-7%,-5%
NC(=S)N/N=C\c1ccccc1OCc1ccccc1,3.2µM*,1.3µM*
O=C(c1ccc(Cl)cc1)[C@@H]1[C@@H]2C(=O)N(c3cccc4ccccc34)C(=O)[C@@H]2C2c3ccccc3C=NN21 (stereo not given in full),0%,25µM*
Cc1ccc(CN2CCSc3ccc(C(=O)NCC(C)c4ccccc4)cc32)cc1 (stereo not given),-6%,-9%
SMILES,Cruzain inh Det,Cruzain inh noDet
COc1cc(/C(C)=N\NC(N)=S)cc(OC)c1OC,5µM*,1.3µM*
Cc1ccc(C)c(NC(=O)Cn2c(=O)n(Cc3ccc4c(c3)OCO4)c(=O)c3oc4ccccc4c32)c1,0%,0%
Cc1c(NC(=O)C(C)OC(=O)c2cccs2)c(=O)n(-c2ccccc2)n1C (stereo not given),-1%,-7%
Cc1cccc(N(C)S(=O)(=O)c2nnc(NC(=O)C(C)Oc3ccccc3)s2)c1 (stereo not given),-11%,14%
O=C(C[n+]1ccc2ccccc2c1)c1ccc2ccc3ccccc3c2c1,-3%,3.2µM*
Cc1ccc(CNC(=O)c2cc(=O)c3cc(C)cc(C)c3o2)cc1,-2%,3%
CCOc1cccc(NC(=O)c2sc3nc(-c4ccc(F)cc4)ccc3c2N)c1,-12%,-27%
Cc1cccc(OCCOc2ccc(/C=N/NC(=O)Cc3nnc(N)s3)cc2)c1,3%,5µM*
CCCOc1ccc(C(=O)Nc2nc(C)c(Cc3ccc4c(c3)OCO4)s2)cc1,-1%,-27%
COc1ccc(C(C(=O)NC2CCCC2)N(C(=O)c2snc(-c3ccc(F)cc3)c2N)c2ccc(F)cc2)cc1 (stereo not given),3%,25µM*
CC[n+]1c(/C=C/N(C)c2ccccc2)sc2ccc(Cl)cc21,-10%,-16%
CC(C)(C)NC(=O)NC(=O)COC(=O)c1cccc(F)c1,-4%,-7%
Cc1ccc(-c2csc(NC(=O)c3ccc(S(=O)(=O)N4CCc5ccccc54)cc3)n2)cc1,1%,5µM*
COc1ccc(-c2nnc(SCC(=O)Nc3cc(F)ccc3C)o2)cc1,4%,2%
Cn1nnc(NCc2cc(Br)ccc2OCc2cccs2)n1,-4%,32µM*

# Compound activity (PubChem BioAssay)
